31 compounds from PubChem BioAssay (NCI) can be followed below.

Common to all, as to test: NCI-60 one-dose screen, 48 h (100 = growth as untreated, 0 = no growth, -100 = all killed)
For one test, the system named is MDA-MB-435 melanoma. Conditions: 10 µM unless noted.
The test system of a further test is SW-620 colon. The following applies: 10 µM unless noted.
For the next test, the system named is MCF7 breast. Conditions: 10 µM.
A further test deals with HCT-116 colon. The following applies: 10 µM unless noted.
A further test has as its system HCC-2998 colon. Conditions: 10 µM unless noted.
The test system of another test is KM12 colon. The following applies: 10 µM unless noted.

Compounds without any hit were thinned out: in the full panel of roughly 83,000, 20% have a hit.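 Values shown are percent growth following 48 h exposure of cells in 96-well plates to a single concentration of compound; below 10 was considered active.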 Unmarked numbers belong to inactive results. Calls of active or inactive are those of the source.

On to `Nc1ccc(-n2c(=O)oc3ccc(Cl)cc3c2=O)c(Cl)c1`, for which the growth in the test on MDA-MB-435 melanoma is -5.78% (active); in the test with SW-620 colon it was 5.14% (active); in the test on MCF7 breast, 4.1% (active); in the test on HCT-116 colon, -4.7% (active); in the test with HCC-2998 colon it was 10.2%; with KM12 colon it was -33.7% (active).

On to `Cc1ccc(C2CC(c3ccc(Nc4nc(NCCO)nc(Nc5ccc(Cl)cc5)n4)cc3)=NN2c2cc(Cl)cc(Cl)c2)cc1` (stereo not given), for which the growth was 98.8% with MDA-MB-435 melanoma; 101% in the test on SW-620 colon; 88.2% in the test on MCF7 breast; 103% in the test with HCT-116 colon; 111% in the test on HCC-2998 colon; 103% in the test on KM12 colon.

Regarding `COc1ccc(C2=C(c3cccc(OC)c3)C(=O)c3ccc(C)nc3C2=O)cc1`, the growth in the test with MDA-MB-435 melanoma was 32.2%; with SW-620 colon, 23.6%; in the test with MCF7 breast it was 23.7%; in the test on HCT-116 colon it was 11.2%; with HCC-2998 colon, 84.6%; in the test with KM12 colon, 28.6%.

Take `COc1cc(NC(=O)CCSc2nc3ccccc3c(=O)n2CCc2ccccn2)cc(OC)c1OC`: the growth in the test on MDA-MB-435 melanoma was 101%; in the test on SW-620 colon, 101%; in the test on MCF7 breast it was 62.4%; with HCT-116 colon, 85.5%; in the test on HCC-2998 colon, 97.5%; in the test with KM12 colon, 99.8%.

Take `COc1ccc(/C=C/C(=O)c2c(C)nc3ccccc3c2/C=C/c2ccccc2)cc1O`: the growth is 1.85% (active) with MDA-MB-435 melanoma; 19.4% in the test on SW-620 colon; 18.2% in the test on MCF7 breast; 12% in the test on HCT-116 colon; 82.4% in the test with HCC-2998 colon; 35.6% with KM12 colon.

Turning to `O=C(Nc1ccc(F)cc1F)c1cc(Cl)ccc1O`, the growth in the test with MDA-MB-435 melanoma was 4.56% (active); in the test on SW-620 colon it was 14.5%; in the test with MCF7 breast, 3.22% (active); with HCT-116 colon, 8.39% (active); in the test on HCC-2998 colon, 23.1%; with KM12 colon, 5.33% (active).

Regarding `O=C(CCc1nnc2sc(Cc3ccccc3Cl)nn12)c1nc2ncccc2[nH]1`, the growth with MDA-MB-435 melanoma is 102%; with SW-620 colon, 88.4%; in the test with MCF7 breast, 80%; with HCT-116 colon it was 84%; in the test with HCC-2998 colon it was 87.7%; in the test on KM12 colon, 97.1%.

For the compound `O=C(CCc1nnc2sc(COc3ccccc3)nn12)c1nc2ncccc2[nH]1`, the growth with MDA-MB-435 melanoma is 101%; in the test on SW-620 colon it was 85.8%; in the test with MCF7 breast, 94.5%; in the test with HCT-116 colon, 91.3%; in the test with HCC-2998 colon it was 99.8%; in the test on KM12 colon, 99.8%.

In the case of `CCOC(=O)C1(Cc2ccccc2)CCN(Cc2cccc(OC)c2O)CC1`, the growth in the test on MDA-MB-435 melanoma is 20.1%; in the test on SW-620 colon, 20.9%; with MCF7 breast, 13.9%; in the test with HCT-116 colon, 21%; with HCC-2998 colon, 11.9%; in the test on KM12 colon, 22.2%.

In the case of `COc1ccc(Cn2cc(Cn3cc(C=C4C(=O)NC(=O)NC4=O)c4ccccc43)nn2)cc1`, the growth was 90.8% with MDA-MB-435 melanoma; 85.9% in the test with SW-620 colon; 75.8% in the test on MCF7 breast; 80.1% in the test with HCT-116 colon; 109% in the test with HCC-2998 colon; 93% with KM12 colon.

Regarding `O=C1c2cc(Br)ccc2Oc2cc([N+](=O)[O-])ccc2N1c1ccc(I)cc1F`, the growth in the test with MDA-MB-435 melanoma is 102%; with SW-620 colon, 94.2%; with MCF7 breast it was 97.1%; in the test on HCT-116 colon, 87.5%; in the test on HCC-2998 colon, 102%; in the test with KM12 colon, 100%.

For the compound `CCOc1ccc(Nc2ccnc3cc(Cl)ccc23)cc1`, the growth with MDA-MB-435 melanoma was -7.51% (active); in the test on SW-620 colon it was 14.5%; in the test with MCF7 breast, 4.41% (active); in the test on HCT-116 colon it was 9.4% (active); in the test with HCC-2998 colon it was 12.2%; in the test with KM12 colon, 6.96% (active).

Regarding `Cc1ccc(N=NC2C(=O)N(c3ccc(Cl)cc3)N(c3ccc(Cl)cc3)C2=O)cc1`, the growth with MDA-MB-435 melanoma is 103%; in the test with SW-620 colon it was 96.4%; in the test with MCF7 breast, 85.5%; with HCT-116 colon it was 97.2%; in the test with HCC-2998 colon, 109%; with KM12 colon, 90.3%.

Turning to `Nc1nonc1-n1nncc1-c1cccnc1`, the growth was 102% in the test with MDA-MB-435 melanoma; 111% in the test on SW-620 colon; 93.4% in the test with MCF7 breast; 106% with HCT-116 colon; 112% with HCC-2998 colon; 105% in the test on KM12 colon.

Regarding `O=C(c1ccccc1)N(CCc1ccc(Cl)cc1)C(=S)N(C(=O)c1ccccc1)c1ccccc1`, the growth in the test with MDA-MB-435 melanoma is 96.8%; with SW-620 colon, 80.3%; in the test with MCF7 breast it was 35.7%; with HCT-116 colon, 69.6%; with HCC-2998 colon, 105%; in the test with KM12 colon it was 56.5%.

Take `Cc1ccc(OCCCCCCNCCO)c(C)c1`: the growth is 15.2% with MDA-MB-435 melanoma; 18.1% in the test with SW-620 colon; 9.1% (active) in the test with MCF7 breast; 19.1% with HCT-116 colon; -6.64% (active) in the test on HCC-2998 colon; 15.1% with KM12 colon.

On to `CC(=O)Nc1nc2c(s1)CCc1c-2cn(S(=O)(=O)c2ccccc2)c1-c1ccccc1`, for which the growth in the test on MDA-MB-435 melanoma is 59.7%; with SW-620 colon, 79.5%; in the test with MCF7 breast, 54.2%; in the test with HCT-116 colon it was 57.9%; in the test with HCC-2998 colon, 80.4%; in the test on KM12 colon, 54.9%.

As for `Cc1nc2ccccc2c(/C=C/c2ccccc2)c1C(=O)/C=C/c1ccc(Cl)cc1`, the growth was -9.81% (active) in the test on MDA-MB-435 melanoma; 3.99% (active) in the test with SW-620 colon; 14.2% in the test on MCF7 breast; -5.14% (active) in the test on HCT-116 colon; 12.4% in the test with HCC-2998 colon; 21.4% in the test with KM12 colon.

Take `O=c1oc2ccc(Br)cc2c(=O)n1-c1ccc(I)cc1F`: the growth in the test with MDA-MB-435 melanoma was -1.76% (active); in the test on SW-620 colon, 10%; in the test on MCF7 breast, 1.41% (active); in the test with HCT-116 colon, 0.0693% (active); with HCC-2998 colon, 18.3%; in the test with KM12 colon it was -18% (active).

Take `O=c1oc2ccc(Cl)cc2c(=O)n1-c1ccc(I)cc1F`: the growth in the test with MDA-MB-435 melanoma is -6.3% (active); in the test on SW-620 colon, 7.19% (active); in the test on MCF7 breast, 3.96% (active); in the test with HCT-116 colon, 2% (active); in the test with HCC-2998 colon, 16.2%; with KM12 colon, -18.3% (active).

For the compound `CCOC(=O)c1sc(-c2ccc(OS(=O)(=O)C[C@]34CCC(CC3=O)C4(C)C)c(C=O)c2)nc1C`, the growth was 7.61% (active) in the test with MDA-MB-435 melanoma; 10.5% in the test on SW-620 colon; 2% (active) in the test with MCF7 breast; 5.89% (active) in the test with HCT-116 colon; 66.4% with HCC-2998 colon; 7.78% (active) in the test on KM12 colon.

As for `Nc1ccc(-c2nn3c(CCC(=O)c4nc5ncccc5[nH]4)nnc3s2)c(O)c1`, the growth was 97.2% with MDA-MB-435 melanoma; 90.1% in the test with SW-620 colon; 84.7% in the test with MCF7 breast; 86.7% in the test with HCT-116 colon; 69.4% in the test on HCC-2998 colon; 98.5% in the test on KM12 colon.

As to `CC[C@]1(O)C[C@@H]2CN(CCc3c([nH]c4ccccc34)[C@@](C(=O)OC)(c3cc4c(cc3OC)N(C)[C@H]3[C@@](O)(C(=O)OC)[C@H](OC(C)=O)[C@]5(CC)C=CCN6CC[C@]43[C@@H]65)C2)C1`, the growth was -38% (active) in the test with MDA-MB-435 melanoma; 22.7% in the test on SW-620 colon; 10.6% in the test on MCF7 breast; 7.92% (active) with HCT-116 colon; 0.153% (active) in the test with HCC-2998 colon; 8.64% (active) with KM12 colon.

Regarding `O=c1oc2ccc(Cl)cc2c(=O)n1-c1cc(C(F)(F)F)cc(C(F)(F)F)c1`, the growth with MDA-MB-435 melanoma was -4.47% (active); in the test on SW-620 colon it was 6.78% (active); in the test with MCF7 breast, 2.18% (active); in the test with HCT-116 colon, -12.7% (active); with HCC-2998 colon, 5.83% (active); in the test with KM12 colon, -31.5% (active).

Consider `O=C1c2ccccc2C(=O)c2c1ccc1[nH]c(CCl)nc21`, for which the growth is 28.6% with MDA-MB-435 melanoma; -23.7% (active) in the test with SW-620 colon; 6.47% (active) in the test on MCF7 breast; -6.49% (active) in the test with HCT-116 colon; 65.5% with HCC-2998 colon; 22.9% in the test on KM12 colon.

`O=C(Nc1ccc(Br)cc1F)c1cc(I)ccc1O`: the growth was 4.78% (active) with MDA-MB-435 melanoma; 14.1% in the test on SW-620 colon; 5.42% (active) in the test on MCF7 breast; 5.43% (active) in the test on HCT-116 colon; 27.4% with HCC-2998 colon; 6.15% (active) in the test on KM12 colon.

On to `COc1ccc(/C=C2\SC(=Nc3ccccc3)NC2=O)cc1`, for which the growth was -74.2% (active) with SW-620 colon; -85% (active) in the test with MCF7 breast; -82.2% (active) with HCT-116 colon; -87.5% (active) in the test on HCC-2998 colon; -89.6% (active) in the test on KM12 colon.

Regarding `O=c1oc2ccc(I)cc2c(=O)n1-c1ccc(Cl)cc1F`, the growth in the test with MDA-MB-435 melanoma was 1.42% (active); in the test with MCF7 breast, 2.84% (active); with HCT-116 colon, 7.44% (active); with HCC-2998 colon, 16.9%; with KM12 colon it was 1.77% (active).

Turning to `CCOC(=O)C1=CN(C)C=C(C(=O)OCC)C1c1cc(Br)c(OCC)c(OC)c1`, the growth in the test with MDA-MB-435 melanoma is 15.6%; in the test on MCF7 breast, 14.7%; with HCT-116 colon, 43.9%; in the test on HCC-2998 colon, -16.5% (active); with KM12 colon, 48.4%.

On to `CCN1CCN(C(=S)SCC(=O)Nc2nc3ccc(C)cc3s2)CC1`, for which the growth in the test with MDA-MB-435 melanoma was 116%; with SW-620 colon, 109%; in the test with HCT-116 colon it was 94.7%.

Consider `O=C(Nc1ccc(N2CCNCC2)cc1)c1[nH]ncc1Nc1ncnc2sc3c(c12)CCC3`, for which the growth in the test on MDA-MB-435 melanoma was -94.4% (active); with SW-620 colon it was -83.1% (active); in the test on MCF7 breast it was -59% (active); with HCT-116 colon, -85.4% (active); in the test with HCC-2998 colon, -91.4% (active); in the test on KM12 colon, -82.4% (active).
